Data: PubChem BioAssay (NCATS)
Where “and” joins values, the source holds several entries; their conditions need not be identical. Equal values may be shown once. Results filed as inconclusive are left out. Where a call stands in place of a potency, no number is given. Calls of active or inactive are those of the source. Unless noted, calls come from the whole dose curve; as a rule, active = well fitted curve in the direction sought with a large enough effect; inconclusive = small, poorly fitted or top-dose-only effect, or another doubt; inactive = no such curve, though single readings can be large; an effect the other way counts as inactive or inconclusive.

Tests used:
[1] = target: Nuclear receptor ROR-gamma (Homo sapiens) (UniProt P51449); assay: qHTS assay for small molecule antagonists of the retinoid-related orphan receptor gamma (ROR-gamma) signaling pathway (AID 651802);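 note: CHO cells with doxycycline-induced ROR-gamma expression; luciferase reporter luminescence driven by ROR response element; nearly all actives have a fitted effect of over 60% in size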
In short: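 Luciferase read-out: ONE-Glo luminescence after 30 min at room temperature, following 16hr doxycycline induction at 37C, 5% CO2 of CHO cells with TET-inducible ROR and RORE-LUC reporter; decreased luminescence = reduced reporter activity.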

[2] = qHTS for Activators of Parkin Expression: LOPAC Validation Assay (NLuc Reporter) (AID 720572)
In short: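 NLuc signal, read 10 min after reagent and following a prior FLuc read, is normalized to DMSO (0) and positive controls (100%). Cells: neuronal Parkin-promoter coincidence reporter line; compounds tested 7-point, 24 h, 37 C, 5% CO2.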

[3] = qHTS for Activators of Parkin Expression: LOPAC Validation Assay (FLuc Reporter) (AID 720573)
In short: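 FLuc luminescence read-out from a neuronal line expressing a Parkin-promoter-driven coincidence reporter. Cells treated 24 h at 37 C, 5% CO2 with compounds at 7 concentrations; signal increase normalized to DMSO and positive control.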

[4] = qHTS assay for small molecule agonists of the antioxidant response element (ARE) signaling pathway measured by Nrf2-dependant transcriptional activity (AID 720636; active = well fitted curve in the direction sought with a large enough effect in the repeat runs; an effect the other way counts as inactive or inconclusive;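 note: HepG2 cells with an ARE-driven luciferase reporter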)
In short: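 Reporter gene assay, HepG2 ARE-luc: 16 hr compound, 37 C, 5% CO2; read-out luciferase luminescence.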

[5] = qHTS assay for small molecule antagonists of the retinoid-related orphan receptor gamma (ROR-gamma) signaling pathway - cell viability counter screen (AID 720652; active = well fitted curve in the direction sought with a large enough effect in the repeat runs; an effect the other way counts as inactive or inconclusive;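 note: CHO reporter cells with doxycycline-induced ROR-gamma expression; compound exposure lasted 16 hr before ATP read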)
In short: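 CHO RORE-LUC/TET-ROR line, 1,000 cells/well, 37 C 5% CO2 5 hr; cpd or DMSO + doxycycline induction, 16 hr. CellTiter-Glo, 30 min RT, luminescence = ATP content.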

[6] = qHTS assay for small molecule agonists of the antioxidant response element (ARE) signaling pathway measured by Nrf2-dependant transcriptional activity - cell viability counter screen (AID 720653; active = well fitted curve in the direction sought with a large enough effect in the repeat runs; an effect the other way counts as inactive or inconclusive); conditions: ARE-bla HepG2 viability, CellTiter-Glo ATP luminescence, 16 h; max response: stronger effect = lower value
In short: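 ARE-bla HepG2 cells treated with compounds for 16 h at 37C; this counter screen measures viability as intracellular ATP by CellTiter-Glo luminescence after 30 min at room temperature.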

[7] = target: T1, Hexokinase-4 (Homo sapiens) + Glucokinase regulatory protein (Homo sapiens) (UniProt P35557+Q14397); assay: qHTS assay for inhibitors of recombinant human GCK-GKRP interaction: Diaphorase-coupled assay (AID 743205)
In short: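 Resorufin fluorescence (525/590 nm), read each minute over 30 min, reports GCK activity coupled via G6PDH and diaphorase. Reaction: 10 nM GST-GCK, 10 nM FLAG-GKRP, 5 mM glucose, 0.4 mM ATP, 0.15 mM NADP+, 0.1 mM resazurin.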

[8] = target: T1, Hexokinase-4 (Homo sapiens) + Glucokinase regulatory protein (Homo sapiens); assay: qHTS assay for inhibitors of recombinant human GCK-GKRP interaction: ADP-Glo assay (AID 743206)
In short: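 Pin-transferred compounds meet a 15 nM GST-GCK/15 nM FLAG-GKRP/2 uM S6P mix (dispense concentrations). ATP is then added to 0.4 mM final with 5 mM glucose, and the reaction runs 60 min at room temperature. ADP is quantified luminescently.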

[9] = target: T1, Hexokinase-4 (Homo sapiens) + Glucokinase regulatory protein (Homo sapiens); assay: qHTS assay for inhibitors of recombinant human GCK-GKRP interaction: HTRF assay (AID 743207)
In short: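 HTRF read-out (ex 320 nm; 615/665 nm emission) after 60 min RT equilibration of 5 nM GST-GCK, 5 nM FLAG-GKRP, 2 uM S6P, compound and anti-FLAG/anti-GST detection antibodies; signal normalized between DMSO wells with and without GCK.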

[10] = qHTS Assay for Identifying Gametocytocidal Compounds (AID 743244); note: potency is the fitted concentration of half-maximal effect;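 for max response: actives lower the fluorescent signal which means gametocytes are killed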; conditions: P. falciparum 3D7 stage III-V gametocytes, alamarBlue, 72 h; max response: stronger effect = lower value
In short: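 In this qHTS viability screen, late-stage 3D7 gametocytes are incubated with compound for 72 h, then with alamarBlue for 24 h; reduced resorufin fluorescence marks killing.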

[11] = qHTS assay for cell viability of the p53RE-bla HCT-116 cell line (AID 743292); note: nearly all actives have a fitted effect of over 55% in size
In short: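 Readout: CellTiter-Glo luminescence after 30 min RT. Treatment: compounds in DMSO, 16 h, 37 C. Cells: CellSensor p53RE-bla HCT-116, 4,000/well, preincubated 5 h.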

[12] = qHTS profiling of the MIPE4 collection as inhibitors of Plasmodium falciparum (3D7) proliferation (AID 743344; call rule not given here); conditions: P. falciparum 3D7 in erythrocytes, SYBR Green DNA fluorescence, 72 h; at 28.5 µM (top of the series) unless noted
In short: (§1)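 Parasite DNA was quantified by SYBR Green I fluorescence (ex 485, em 535 nm) after overnight lysis in saponin/Triton buffer at room temperature. Cultures at 0.3% parasitemia and 2.5% hematocrit were first exposed to compound for 72 h at 37 C; signals were normalised to artemisinin (0.29 uM) and vehicle wells.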

[13] = qHTS profiling of the MIPE4 collection as inhibitors of Plasmodium falciparum (DD2) proliferation (AID 743345; call rule not given here); conditions: P. falciparum Dd2 in erythrocytes, SYBR Green DNA, 72 h; at 28.5 µM (top of the series) unless noted
In short: as §1

[14] = qHTS profiling of the MIPE4 collection as inhibitors of Plasmodium falciparum (DD2) proliferation (Rep 2) (AID 743346; call rule not given here); conditions: P. falciparum Dd2 in erythrocytes, SYBR Green DNA, 72 h; at 28.5 µM (top of the series) unless noted
In short: as §1

[15] = target: Arylsulfatase A (Homo sapiens) (UniProt P15289); assay: qHTS screen for enhancers of Arylsulfatase A (ASA1): LOPAC Validation Assay (AID 720538); note: potency is the fitted concentration of half-maximal effect
In short: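 Read-out: fluorescence at Ex=525/Em=598 nm after 1N NaOH final stop. Patient fibroblasts carrying ASA-I179S had 48h compound exposure, then 14h room-temperature pNCS hydrolysis (0.5mM final) in lysis buffer. Signal increase = enhanced activity.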

[16] = qHTS for compounds that reverse cellular toxicity of Amyloid beta (A-beta) peptide in yeast: LOPAC Validation Assay (AID 720559)
In short: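 OD600 growth readout after 48 hr at 30 C; A-beta-toxic yeast plus pinned compounds in medium. Normalization: DMSO = negative, equimolar FeCl3 + clioquinol = positive.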

[17] = target: Tyrosine-protein kinase Yes (Homo sapiens) (UniProt P07947); assay: qHTS for small molecule inhibitors of Yes1 kinase: Primary Screen (AID 686947); note: nearly all actives have a fitted effect of over 60% in size; note: potency is the fitted concentration of half-maximal effect
In short: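 In this qHTS format, inhibition is expressed relative to DMSO controls with enzyme (maximum) and without enzyme (minimum). The 60 min room-temperature reaction uses 0.1 mM ATP, with ADP detected by luminescence.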

[18] = qHTS profiling for inhibitors of Plasmodium falciparum (3D7) proliferation (AID 743322; call rule not given here;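 note: infected erythrocytes exposed to compound for 72 h before lysis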); conditions: P. falciparum 3D7 proliferation, at 28.7 µM (top of the series)
In short: as §1

[19] = qHTS profiling for inhibitors of Plasmodium falciparum (DD2) proliferation (AID 743323; call rule not given here); conditions: at 28.7 µM (top of the series), lower = more inhibition
In short: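 Parasite DNA quantified by SYBR Green fluorescence (ex 485, em 535 nm) after saponin/Triton lysis and overnight dark incubation. Cultures: 0.3% parasitemia, 2.5% hematocrit, 72 h, 37 C; data scaled between DMSO and 0.29 uM artemisinin.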

Sequence of Tyrosine-protein kinase Yes (Homo sapiens) (P07947 whole entry, looked up): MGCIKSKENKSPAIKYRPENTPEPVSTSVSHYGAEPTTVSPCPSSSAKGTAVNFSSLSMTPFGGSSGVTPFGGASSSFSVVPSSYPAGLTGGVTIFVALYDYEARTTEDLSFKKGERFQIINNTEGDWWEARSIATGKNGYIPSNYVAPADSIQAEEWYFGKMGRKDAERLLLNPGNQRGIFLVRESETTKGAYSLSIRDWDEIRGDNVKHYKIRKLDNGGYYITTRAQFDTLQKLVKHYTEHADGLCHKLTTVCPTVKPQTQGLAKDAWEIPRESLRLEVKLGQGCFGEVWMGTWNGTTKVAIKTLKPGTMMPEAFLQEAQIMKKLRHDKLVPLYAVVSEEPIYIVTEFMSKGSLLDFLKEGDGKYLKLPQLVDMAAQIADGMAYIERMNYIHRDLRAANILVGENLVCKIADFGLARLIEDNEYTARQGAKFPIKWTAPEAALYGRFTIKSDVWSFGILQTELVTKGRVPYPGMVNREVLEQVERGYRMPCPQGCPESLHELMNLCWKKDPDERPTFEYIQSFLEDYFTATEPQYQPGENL
Sequence of Arylsulfatase A (Homo sapiens) (P15289 whole entry, looked up): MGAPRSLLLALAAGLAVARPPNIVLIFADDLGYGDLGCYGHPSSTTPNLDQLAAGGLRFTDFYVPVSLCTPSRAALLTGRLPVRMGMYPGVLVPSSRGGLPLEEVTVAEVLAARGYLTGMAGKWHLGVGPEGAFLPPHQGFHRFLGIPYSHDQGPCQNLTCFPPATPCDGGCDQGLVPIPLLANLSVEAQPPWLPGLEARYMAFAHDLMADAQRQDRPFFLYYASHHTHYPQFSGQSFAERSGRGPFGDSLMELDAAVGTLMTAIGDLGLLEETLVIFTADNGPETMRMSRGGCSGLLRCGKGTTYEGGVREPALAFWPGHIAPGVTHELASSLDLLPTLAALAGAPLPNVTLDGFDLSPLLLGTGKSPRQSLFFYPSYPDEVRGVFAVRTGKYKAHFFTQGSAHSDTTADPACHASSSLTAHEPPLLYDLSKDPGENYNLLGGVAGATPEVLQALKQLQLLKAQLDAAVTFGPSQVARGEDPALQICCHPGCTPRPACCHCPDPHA
T1 sequence (P35557 whole entry, looked up): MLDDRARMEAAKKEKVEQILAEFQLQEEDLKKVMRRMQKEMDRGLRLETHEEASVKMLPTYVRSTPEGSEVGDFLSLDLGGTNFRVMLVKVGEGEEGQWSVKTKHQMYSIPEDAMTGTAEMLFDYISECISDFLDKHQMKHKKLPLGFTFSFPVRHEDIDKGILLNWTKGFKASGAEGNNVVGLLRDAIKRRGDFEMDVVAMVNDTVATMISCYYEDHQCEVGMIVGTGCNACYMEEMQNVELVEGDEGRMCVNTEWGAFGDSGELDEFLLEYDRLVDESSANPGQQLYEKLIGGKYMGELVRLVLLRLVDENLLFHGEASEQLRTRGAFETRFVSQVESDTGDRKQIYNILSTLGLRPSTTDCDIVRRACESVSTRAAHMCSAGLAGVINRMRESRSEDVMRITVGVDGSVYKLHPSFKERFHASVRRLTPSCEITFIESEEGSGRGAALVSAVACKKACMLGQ
T1 sequence (Q14397 whole entry, looked up): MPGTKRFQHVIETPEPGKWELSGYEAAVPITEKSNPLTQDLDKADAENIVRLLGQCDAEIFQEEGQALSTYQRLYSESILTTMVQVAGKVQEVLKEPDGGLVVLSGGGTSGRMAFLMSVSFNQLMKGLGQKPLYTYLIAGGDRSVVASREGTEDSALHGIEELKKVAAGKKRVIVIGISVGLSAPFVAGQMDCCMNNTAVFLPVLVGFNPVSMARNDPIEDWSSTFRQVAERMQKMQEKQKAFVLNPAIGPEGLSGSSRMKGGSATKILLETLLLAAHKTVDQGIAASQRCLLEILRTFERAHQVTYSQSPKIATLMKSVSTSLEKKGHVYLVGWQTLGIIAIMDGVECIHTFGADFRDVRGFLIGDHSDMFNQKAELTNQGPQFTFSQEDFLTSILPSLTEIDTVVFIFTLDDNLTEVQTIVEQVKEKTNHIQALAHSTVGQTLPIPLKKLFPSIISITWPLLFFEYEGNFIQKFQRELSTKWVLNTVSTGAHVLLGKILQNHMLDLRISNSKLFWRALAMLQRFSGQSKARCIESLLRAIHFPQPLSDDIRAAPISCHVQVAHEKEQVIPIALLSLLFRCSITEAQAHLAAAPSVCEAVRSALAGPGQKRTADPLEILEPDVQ
Sequence of Nuclear receptor ROR-gamma (Homo sapiens) (P51449 whole entry, looked up): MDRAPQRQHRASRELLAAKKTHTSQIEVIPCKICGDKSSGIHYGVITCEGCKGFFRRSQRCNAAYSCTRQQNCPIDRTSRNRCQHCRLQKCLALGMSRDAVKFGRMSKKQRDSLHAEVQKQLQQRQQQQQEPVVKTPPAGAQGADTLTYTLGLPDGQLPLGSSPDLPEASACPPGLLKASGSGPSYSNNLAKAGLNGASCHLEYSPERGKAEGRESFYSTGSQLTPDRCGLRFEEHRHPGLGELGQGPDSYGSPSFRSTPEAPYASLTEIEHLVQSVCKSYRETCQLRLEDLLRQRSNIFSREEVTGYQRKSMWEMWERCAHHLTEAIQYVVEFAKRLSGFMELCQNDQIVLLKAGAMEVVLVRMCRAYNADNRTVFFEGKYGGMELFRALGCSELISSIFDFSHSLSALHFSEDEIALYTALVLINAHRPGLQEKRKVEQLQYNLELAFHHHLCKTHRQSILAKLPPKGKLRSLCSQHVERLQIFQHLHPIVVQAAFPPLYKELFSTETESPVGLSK

| Compound | Potency [1] | outcome [2] | Potency [3] | outcome [4] | Potency [5] | max response [6] | Potency [7] | Potency [8] | Potency [9] | max response [10] | Potency [11] | parasite growth, % of DMSO control [12] | parasite growth remaining, % of DMSO control (lower = more inhibition) [13] | parasite growth, % of control (lower = inhibition) [14] | Potency [15] | outcome [16] | Potency [17] | Potency [10] | remaining parasite growth % (stronger effect = lower value) [18] | activity, percent of control [19] |
| --- | --- | --- | --- | --- | --- | --- | --- | --- | --- | --- | --- | --- | --- | --- | --- | --- | --- | --- | --- | --- |
| CC(C)NCC(O)c1ccc(O)c(O)c1 (stereo unspecified) | inactive | inactive | inactive | inactive | inactive | 0.482% (inactive) and -3.43% (inactive) | inactive | inactive | inactive | -2.95% (inactive) | inactive | 10.6% | 91.4% | 9.11% | – | – | – | – | – | – |
| COc1cc2nc(N(C)CCCNC(=O)C3CCCO3)nc(N)c2cc1OC (stereo unspecified) | – | inactive | inactive | – | – | – | inactive | inactive | inactive | 19.8% (inactive) and 12.7% (inactive) | – | 64% | 88.3% | 63% | inactive | inactive | – | – | – | – |
| O=C1c2c(O)ccc(O)c2C(=O)c2c(NCCNCCO)ccc(NCCNCCO)c21 | – | inactive | inactive | – | – | – | inactive | inactive | inactive | – | – | – | 1.83% | 5.92% | 23.9 µM (active) | – | 34.5 µM (active) | 7.94 µM (active) and 1.41 µM (active) | – | – |
| Nc1c2c(nc3ccccc13)CCCC2 | inactive | inactive | inactive | inactive | inactive | -10.2% (inactive) | inactive | inactive | inactive | – | inactive | – | 15.1% | 10.3% | inactive | inactive | – | 8.91 µM (active) | – | – |
| COc1ccc(CCN(C)CCCC(C#N)(c2ccc(OC)c(OC)c2)C(C)C)cc1OC (stereo unspecified) | – | inactive | inactive | inactive | inactive | -18% (inactive) | inactive | inactive | inactive | – | inactive | – | – | – | inactive | – | inactive | – | – | – |
| Cn1ccc2cc3c(cc21)CCN3C(=O)Nc1cccnc1 | – | inactive | – | – | – | – | inactive | inactive | inactive | 16% (inactive) and 23.5% (inactive) | – | – | 72.7% | 13.8% | – | inactive | inactive | – | 25% | 23% |
| N[C@@H](Cc1c[nH]c2ccc(O)cc12)C(=O)O | – | inactive | inactive | inactive | – | -3.27% (inactive) | inactive | inactive | inactive | -0.101% (inactive) and -5.53% (inactive) | inactive | 101% | 101% | 132% | inactive | inactive | – | – | – | – |
| CN(C)CCOC(c1ccccc1)c1ccccc1 | – | inactive | inactive | inactive | – | -12% (inactive) | inactive | inactive | inactive | -13.8% (inactive) and 10.9% (inactive) | inactive | – | 39.2% | 41.2% | inactive | inactive | – | – | 85.5% | 32.1% |
